Reference: PubChem BioAssay AID1117362 (Southern Research Institute, 2015)
About 100 (2.8%) of roughly 3,600 compounds were called active.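 Rule for the calls: active = inhibition above 30% at one or more concentrations, seen consistently on every test date; inconclusive = results that disagree between repeat test dates; inactive = the rest.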 These entries were drawn from the full list.

Assay: biotin-GST/anti-GST TR-FRET signal inhibitors, dose response, artefact control for Vif-APOBEC3G degradation inhibitor project, biochemical (AID 1117362);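 note: biotinylated GST protein used in place of GST-Vif 1-94 and biotin-A3G peptide; detects fluorescence quenchers or blockers of GST binding to anti-GST antibody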
Settings: TR-FRET counter screen; series mostly up to 100 µM; inhibition: at the top concentration

Row | SMILES | inhibition | IC50
1 | CCOc1ccc(-c2nnn(CC(=O)c3ccc4c(c3)OCCO4)n2)cc1OCC | -2.88% (inactive) | 
2 | O=C(O)/C(=C/c1ccco1)NC(=O)c1ccccc1 | 2.44% (inactive) | 
3 | CSc1nc(NCCOCCO)c2sc3nc(-c4ccco4)c4c(c3c2n1)CCC4 | 6.36% (inactive) | 
4 | COC(=O)c1ccc(C)c(NC(=O)CCSc2ccccc2)c1 | 4.21% (inactive) | 
5 | Cc1onc(-c2c(F)cccc2Cl)c1C(=O)Nc1nnc(C2CC2)s1 | 16.8% (inactive) | 
6 | O=C(Cc1ccccc1)NC(Nc1ccccc1)C(Cl)(Cl)Cl (stereo unspecified) | -1.08% (inactive) | 
7 | COc1cc(C(=O)NCC(c2ccco2)N2CCCC2)ccc1OCc1c(C)noc1C (stereo unspecified) | 4.39% (inactive) | 
8 | O=C(c1ccco1)N1CCN(C(c2ccccn2)c2nnnn2C2CCCC2)CC1 (stereo unspecified) | 5.15% (inactive) | 
9 | CCOC(=O)c1cc2cc(F)ccc2nc1C | -1.31% (inactive) | 
10 | O=c1oc(/C=C/c2ccco2)nc2sc3c(c12)CCC3 | 1.89% (inactive) | 
11 | C[c-]1[c-](C)[c-](C)[c-](C)[c-]1C.[Fe].c1cc2nccc(N3CCCC3)[c-]2c1 (stereo unspecified) |  | 28 µM (active)
12 | COC(=O)CCCC(=O)Nc1c(F)c(F)c(F)c(F)c1F | -2.58% (inactive) | 
13 | COC(=O)Cn1c(CCC(=O)O)ccc1-c1ccccc1 | 1.29% (inactive) | 
14 | CNC(=O)c1ccccc1NC(=O)c1ccc(C)c(S(=O)(=O)N2CCCCC2)c1 | 3.71% (inactive) | 
15 | CCOc1cccc(CNCCNC(=O)c2nonc2N)c1 | -2.13% (inactive) | 
16 | CCCN1C(=O)S/C(=C\c2ccc(N3CCOCC3)cc2C)C1=O | 3.79% (inactive) | 
17 | COc1cccc(C(C#N)N2CCCCC2)c1O (stereo unspecified) | 0.26% (inactive) | 
18 | Oc1ccc2ccccc2c1C1Nc2cccc3cccc(c23)N1 | 1.78% (inactive) | 
19 | COC(=O)C1=C(C)NC(=O)/C1=C\c1cccs1 | -11.6% (inactive) | 
20 | FC(F)(F)c1cc(-c2ccco2)nc(NCc2cccnc2)n1 | -1.65% (inactive) | 
21 | CCOC(=O)c1cc(NC(=O)N2CCCc3ccccc32)c(C)nc1C | -1.62% (inactive) | 
22 | COC(=O)\C(C(C)=O)=C(/C=C/C=C/C=C/N(C)C)N(C)C | -3.51% (inactive) | 
23 | O=C(CCN1C(=O)/C(=C/c2cccs2)SC1=S)NC1=NCCS1 | 3.86% (inactive) | 
24 | CCOc1cc(CNc2ccc(O)cc2)ccc1OCc1ccc(Cl)cc1Cl | -7.67% (inactive) | 
25 | CN(C)C(=O)c1nc2ccc(Cl)cn2c1CN1CCCC(OCc2ccccc2)C1 (stereo unspecified) | 5.59% (inactive) | 
26 | O=C(Nc1ccc(F)cc1)C(c1ccccc1)N1CCN(S(=O)(=O)c2ccc3ccccc3c2)CC1 (stereo unspecified) | -1.89% (inactive) | 
